Assay results taken from PubChem BioAssay (Tox21).
Results filed as inconclusive are left out. A call without a number means that no potency is given here. Calls of active or inactive are those of the source. The call rests on the fitted dose curve. Bridge positions count the residues as written; N and C are the ends. Square brackets hold non-standard residues; d marks the D form. Peptide text beside a SMILES is read from it. hArg = N=C(N)NCCCC[C@H](N)C(=O)O; Mpa = O=C(O)CCS

Assay: p53 small molecule agonists, cell-based qHTS assay with human liver microsomes (AID 1963577);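 further: p53 response element beta-lactamase reporter cells with liver microsomes plus NADPH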
How it was run: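 Steps: plate p53RE-bla cells, incubate 5 h at 37 C; add compound in DMSO; add microsomes (0.5 mg/mL final) and NADPH (0.5 mg/mL final); incubate 16 h at 37 C; add LiveBLAzer, 2 h RT; read fluorescence.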

SMILES	Potency
CC(=O)OC(OC(C)=O)c1ccc([N+](=O)[O-])o1	inactive
Nc1ccc(-c2ccc(F)cc2)cc1	inactive
C[Si](C)(C)C	inactive
NC(=O)[C@@H]1CSSCCC(=O)N[C@@H](CCCCN=C(N)N)C(=O)NCC(=O)N[C@@H](CC(=O)O)C(=O)N[C@@H](Cc2c[nH]c3ccccc23)C(=O)N2CCC[C@H]2C(=O)N1 ([Mpa][hArg]GDWPC-NH2; disulfide 1-7)	inactive
O=C=NC1CCC(CC2CCC(N=C=O)CC2)CC1 (centres undefined)	inactive
CC(C)C[C@H](NC(=O)[C@H](Cc1ccccc1)NC(=O)c1cnccn1)B(O)O	inactive
CCCCNC1CC(C)(C)NC(C)(C)C1	inactive
C[C@]12CC[C@H]3C(=CCc4cc(O)ccc43)[C@@H]1CCC2=O	inactive
O=C[C@@H](O)[C@H](O)[C@H](O)CO	inactive
c1csc(SSc2cccs2)c1	inactive
COc1cc(NS(=O)(=O)c2ccc(N)cc2)nc(C)n1	inactive
O=C(OCCc1ccccc1)c1ccccc1	inactive
C/C(=C\c1ccc(C(=O)O)cc1)c1ccc2c(c1)C(C)(C)CCC2(C)C	inactive
CCc1c(C)[nH]c2c1C(=O)C(CN1CCOCC1)CC2 (centres undefined)	inactive
O=C(O)CCCCCCCCCC(=O)O	inactive
CC(CN=Cc1ccccc1O)N=Cc1ccccc1O (centres undefined)	inactive
Cc1cc(C2CCCCC2)n(O)c(=O)c1	inactive
Nc1ccc(F)cc1F	inactive
O=C1c2ccccc2-c2ccccc21	inactive
CCCCC(CC)COP(=O)(O)O (centres undefined)	inactive
O=C(O)CCCl	inactive
COC(=O)Nc1nc2ccc(C(=O)C3CC3)cc2[nH]1	inactive
O=S(=O)(O)c1cc(I)c(O)c2ncccc12	inactive
CC1=Nc2ccccc2C1(C)C	inactive
COc1nccnc1CC(C)C	inactive
CC[C@]1(O)C[C@H]2CN(CCc3c([nH]c4ccccc34)[C@@](C(=O)OC)(c3cc4c(cc3OC)N(C=O)[C@H]3[C@@](O)(C(=O)OC)[C@H](OC(C)=O)[C@]5(CC)C=CCN6CC[C@]43[C@@H]65)C2)C1	inactive
O=C(O)Cc1cc(I)c(Oc2cc(I)c(O)c(I)c2)c(I)c1	inactive
CCCCN(CCN(CCCC)C(=O)N1CCOCC1)C(=O)N1CCOCC1	inactive
CS(=O)(=O)CCNCc1ccc(-c2ccc3ncnc(Nc4ccc(OCc5cccc(F)c5)c(Cl)c4)c3c2)o1	inactive
